Reference: PubChem BioAssay (NCATS)
Records with an inconclusive call do not appear. Active and inactive are the calls of the source. Unless noted, calls follow the shape of the dose curve; as a rule, active = well fitted curve in the direction sought with a large enough effect; inconclusive = small, poorly fitted or top-dose-only effect, or another doubt; inactive = no such curve, though single readings can be large; an effect the other way counts as inactive or inconclusive.

How the values were obtained:
[1] = Validation of Assay for Modulators of Lamin A Splicing (AID 1459; active = well fitted curve in the direction sought with a large enough effect in the signal ratio; the % refers to the signal ratio;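 also: cells exposed to compound for two days before reading; 0% is about no effect; ratio rise marks activators and ratio drop marks inhibitors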)
Summary of the method: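 HeLa S3 lamin A-EGFP/DsRed2 stable clone, 600 cells/well, Opti-MEM 2% FBS; compounds by pin tool; 48 hrs, 37 °C/5% CO2; Acumen 488 nm scan, objects 10-100 um; GFP/RFP intensity ratio.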

[2] = target: DNA repair nuclease/redox regulator APEX1 (Homo sapiens) (UniProt P27695); test: qHTS Validation Assay for Inhibitors of the Human Apurinic/apyrimidinic Endonuclease 1 (APE1) (AID 1705;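 also: TAMRA fluorescence gain over two minutes as APE1 cuts a quenched THF abasic duplex; series mostly up to about 57 µM; % is scaled to controls: 0 for no effect and ±100 for the full control effect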)
DNA repair nuclease/redox regulator APEX1 (Homo sapiens), sequence (P27695 whole entry, looked up): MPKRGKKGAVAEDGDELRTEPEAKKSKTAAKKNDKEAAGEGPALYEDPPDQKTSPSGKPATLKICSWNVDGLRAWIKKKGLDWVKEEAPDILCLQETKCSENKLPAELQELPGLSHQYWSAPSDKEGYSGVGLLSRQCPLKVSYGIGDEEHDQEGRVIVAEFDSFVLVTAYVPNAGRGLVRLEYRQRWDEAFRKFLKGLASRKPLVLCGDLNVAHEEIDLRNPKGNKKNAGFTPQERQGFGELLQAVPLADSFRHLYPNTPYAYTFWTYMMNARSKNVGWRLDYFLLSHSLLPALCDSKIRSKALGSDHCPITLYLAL
Summary of the method: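 qHTS, 1536-well. APE1 + cpd 15 min RT → 50 nM TAMRA/BHQ-2 THF-abasic dsDNA substrate → kinetic fluorescence, 3 reads/60 s; delta(read3−read1) = reaction progress. No-enzyme buffer = negative control.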

[3] = Counterscreen for APE1 Inhibitors: Fluorescent Dye Displacement Validation Assay (AID 1707);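 also: plate controls were ThO with dsDNA and no compound for no effect and ThO without dsDNA for full effect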
Summary of the method: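 Counterscreen flags promiscuous DNA binders: compounds displacing ThO from duplex DNA (abasic THF site, 50 nM) reduce 540 nm emission (480 nm excitation). ThO 250 nM final; Tris-HCl pH 7.5 with NaCl, MgCl2 and Tween-20.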

[4] = target: Endonuclease 4 (Escherichia coli (strain K12)) (UniProt P0A6C1); test: Counterscreen for APE1 Inhibitors: qHTS Validation Assay for Inhibitors of Endonuclease IV (AID 1708); also: % is scaled to controls: 0 for no effect and ±100 for the full control effect
Summary of the method: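 Incision of a double-stranded 50 nM TAMRA/BHQ-2 abasic substrate was followed kinetically (525/598 nm, reads every 60 s) after 15 min enzyme–compound preincubation with 2 nM EndoIV in pH 7.5 Tris buffer with MgCl2, DTT and Tween-20; concentration-response format.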

[5] = qHTS for differential inhibitors of proliferation of Plasmodium falciparum line GB4 (AID 1816); conditions: Potency: Plasmodium falciparum GB4 proliferation inhibition;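 also: parasite growth measured after 72 h incubation; 0% = vehicle DMSO and -100% = reference inhibitor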
[6] = qHTS for differential inhibitors of proliferation of Plasmodium falciparum line 3D7 (AID 1876);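 also: parasite growth measured after three days of culture; 0% = vehicle wells and -100% = reference inhibitor wells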
[7] = qHTS for differential inhibitors of proliferation of Plasmodium falciparum line D10 (AID 1877);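 also: parasites grown with compound for 72 h before DNA staining; plate controls were vehicle wells for no effect and reference inhibitor wells for full effect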
[8] = qHTS for differential inhibitors of proliferation of Plasmodium falciparum line Dd2 (AID 1882); conditions: Potency: Plasmodium falciparum Dd2 proliferation inhibition;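 also: series mostly up to about 29 µM; plate controls were DMSO vehicle for no effect and 0.29 µM artemisinin for full effect; nearly all actives have a fitted effect of over 65% in size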
Summary of the method: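 SYBR Green DNA fluorescence (ex 485, em 535 nm) after overnight lysis quantifies parasite growth; compound exposure lasted 72 h at 37 C on infected red cells at 2.5% hematocrit, 0.3% parasitemia (final). Artemisinin 0.29 uM and vehicle wells define normalization.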

[9] = qHTS for differential inhibitors of proliferation of Plasmodium falciparum line HB3 (AID 1886); conditions: Potency: Plasmodium falciparum HB3 proliferation inhibition;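 also: parasites grown with compound for 72 h before SYBR Green readout; plate controls were vehicle for no effect and reference inhibitor for full effect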
[10] = qHTS Assay for Modulators of Human Peripheral Myelin Protein 22 (PMP22) Expression/Activity (AID 1967; active = well fitted curve in the direction sought with a large enough effect in the signal ratio; the % refers to the signal ratio;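 also: 0% = untreated cells and 100% end not stated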)
Summary of the method: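 Luminescence ratio of Pmp22 promoter-driven green luciferase to EF-alpha-driven red luciferase, in engineered mouse MSC80 Schwann cells, served as read-out. Compounds were incubated 24h; untreated cells defined 0% Activity; curves were classified by r2, magnitude and activity.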

[11] = target: ATP-dependent DNA helicase Q1 (Homo sapiens) (UniProt P46063); test: qHTS Validation Assay for Inhibitors of RecQ-Like Dna Helicase 1 (RECQ1) (AID 2353);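 also: plate controls were DMSO vehicle for no effect and enzyme-free control for full effect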
ATP-dependent DNA helicase Q1 (Homo sapiens), sequence (P46063 whole entry, looked up): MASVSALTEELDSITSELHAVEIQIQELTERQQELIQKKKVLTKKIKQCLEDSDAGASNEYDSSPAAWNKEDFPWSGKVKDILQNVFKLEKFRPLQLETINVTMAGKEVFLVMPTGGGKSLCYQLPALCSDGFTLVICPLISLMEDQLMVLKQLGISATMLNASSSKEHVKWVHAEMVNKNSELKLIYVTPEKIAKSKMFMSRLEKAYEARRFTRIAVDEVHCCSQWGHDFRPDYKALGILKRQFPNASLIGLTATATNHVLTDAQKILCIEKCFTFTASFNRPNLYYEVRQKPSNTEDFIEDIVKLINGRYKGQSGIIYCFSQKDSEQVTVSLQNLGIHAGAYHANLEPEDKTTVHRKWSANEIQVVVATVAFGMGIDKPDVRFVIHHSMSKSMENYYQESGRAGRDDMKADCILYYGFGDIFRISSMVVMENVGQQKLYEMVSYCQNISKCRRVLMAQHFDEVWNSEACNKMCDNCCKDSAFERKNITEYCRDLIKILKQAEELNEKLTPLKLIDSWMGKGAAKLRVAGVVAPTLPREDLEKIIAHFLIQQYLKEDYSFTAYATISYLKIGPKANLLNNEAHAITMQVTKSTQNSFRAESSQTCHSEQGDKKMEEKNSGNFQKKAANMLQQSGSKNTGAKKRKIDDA
Summary of the method: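 RECQ1T1 50 nM; forked duplex (20 bp + 30-nt ss tails) 200 nM, ATP 2 mM final; pH 8.0, 2 mM MgCl2, 2.5 ug/ml poly(dI-dC); 15 min compound preincubation; discontinuous kinetic read over 2 h at RT.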

[12] = Validation screen for small molecules that induce DNA re-replication in MCF 10A normal breast cells (AID 463097); also: 0% is about no effect; nearly all actives have a fitted effect of over 60% in size
Summary of the method: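 Image-based qHTS: normal breast cells are incubated with compound for 48 hr, stained with Hoechst, and scanned for total nuclear fluorescence. Compounds raising the fraction of nuclei with elevated DNA content count as re-replication inducers.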

[13] = Quantitative high throughput screen for delayed death inhibitors of the malarial parasite plastid, 48 hour incubation (AID 488752); also: % is scaled to controls: 0 for no effect and ±100 for the full control effect; nearly all actives have a fitted effect of over 65% in size
Summary of the method: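 First, compound was pinned into RPMI 1640 medium containing 0.5% Albumax. Next, reporter-parasite-infected erythrocytes were added to 2% hematocrit and 0.1% parasitemia. After 48 h at 37 C under 5% CO2, luciferase detection reagent was added and luminescence read.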

[14] = target: M-phase phosphoprotein 8 (Homo sapiens) (UniProt Q99549); test: qHTS Validation Assay for Inhibitors for MPP8 Chromodomain Interactions with Methylated Histone Tails (AID 488949);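 also: 50 nM MPP8 with 50 nM peptide preformed then compounds added for 30 min; AlphaScreen signal from MPP8 chromodomain bound to biotinylated H3K9me3 peptide; top concentration of the series differs between compounds; % is scaled to controls: 0 for no effect and ±100 for the full control effect; nearly all actives have a fitted effect of over 55% in size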
M-phase phosphoprotein 8 (Homo sapiens), sequence (Q99549 whole entry, looked up): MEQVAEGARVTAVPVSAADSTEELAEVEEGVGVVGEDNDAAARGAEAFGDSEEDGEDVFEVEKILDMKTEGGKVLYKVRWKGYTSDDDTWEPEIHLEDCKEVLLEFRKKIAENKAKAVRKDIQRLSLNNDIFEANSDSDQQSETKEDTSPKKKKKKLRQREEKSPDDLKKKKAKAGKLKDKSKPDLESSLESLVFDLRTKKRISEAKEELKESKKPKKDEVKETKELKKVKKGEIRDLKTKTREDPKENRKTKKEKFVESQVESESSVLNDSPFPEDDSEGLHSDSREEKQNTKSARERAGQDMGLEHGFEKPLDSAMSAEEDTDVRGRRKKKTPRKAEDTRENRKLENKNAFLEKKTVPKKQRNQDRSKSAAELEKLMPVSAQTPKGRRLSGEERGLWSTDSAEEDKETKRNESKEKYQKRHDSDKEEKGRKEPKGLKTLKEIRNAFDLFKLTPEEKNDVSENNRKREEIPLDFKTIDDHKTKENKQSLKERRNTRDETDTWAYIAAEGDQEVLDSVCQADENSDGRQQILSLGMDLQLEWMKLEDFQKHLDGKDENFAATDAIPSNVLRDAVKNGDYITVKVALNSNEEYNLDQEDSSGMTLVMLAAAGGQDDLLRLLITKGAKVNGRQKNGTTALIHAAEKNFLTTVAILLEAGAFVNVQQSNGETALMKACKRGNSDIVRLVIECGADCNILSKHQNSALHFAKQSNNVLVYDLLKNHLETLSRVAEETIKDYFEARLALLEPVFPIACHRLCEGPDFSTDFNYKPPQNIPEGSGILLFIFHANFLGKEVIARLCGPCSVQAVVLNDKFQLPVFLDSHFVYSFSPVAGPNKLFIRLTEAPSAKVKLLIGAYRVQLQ
Summary of the method: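 50 nM MPP8 + 50 nM b-H3K9me3 peptide, PBS pH 7.4/0.01% Tween-20, 30 min RT; + cpd 30 min RT; + AlphaScreen donor/Ni-chelate acceptor beads 10 ug/mL final, 30 min dark; luminescence read.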

[15] = target: Thyrotropin-releasing hormone receptor (Homo sapiens) (UniProt P34981); test: qHTS for Small Molecule Agonists and Allosteric Enhancers of Human TRH Receptor: Validation Screen for Agonists (AID 493127;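 active = calcium activation more than 3 SD above the typical response in the agonist read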;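 also: intracellular calcium rise by fluo-8 fluorescence before TRH EC20 addition; 0% is about no effect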); conditions: TRH receptor agonist cell assay; at 2 µM; hits give high values
Thyrotropin-releasing hormone receptor (Homo sapiens), sequence (P34981 whole entry, looked up): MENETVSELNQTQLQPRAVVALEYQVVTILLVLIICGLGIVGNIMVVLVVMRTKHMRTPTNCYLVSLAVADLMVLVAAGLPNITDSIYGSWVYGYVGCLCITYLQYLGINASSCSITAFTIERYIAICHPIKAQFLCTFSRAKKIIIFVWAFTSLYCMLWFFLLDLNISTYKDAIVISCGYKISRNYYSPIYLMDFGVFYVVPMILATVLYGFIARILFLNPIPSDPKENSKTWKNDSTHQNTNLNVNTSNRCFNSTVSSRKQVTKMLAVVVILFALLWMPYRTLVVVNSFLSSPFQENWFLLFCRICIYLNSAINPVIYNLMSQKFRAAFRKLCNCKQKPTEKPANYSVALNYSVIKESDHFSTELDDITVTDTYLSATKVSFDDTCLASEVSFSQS
Summary of the method: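 Compounds are added by online pintool to dye-loaded TRHR cells while fluorescence is recorded every second. A rise in calcium signal during the agonist read marks activation; a later 10 nM TRH addition (EC20) serves the separate enhancer mode.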

[16] = target: Galactokinase (Homo sapiens) (UniProt P51570); test: qHTS Validation Assay for Inhibitors of Human Galactokinase (GALK) (AID 493189); also: 0% is about no effect
Galactokinase (Homo sapiens), sequence (P51570 whole entry, looked up): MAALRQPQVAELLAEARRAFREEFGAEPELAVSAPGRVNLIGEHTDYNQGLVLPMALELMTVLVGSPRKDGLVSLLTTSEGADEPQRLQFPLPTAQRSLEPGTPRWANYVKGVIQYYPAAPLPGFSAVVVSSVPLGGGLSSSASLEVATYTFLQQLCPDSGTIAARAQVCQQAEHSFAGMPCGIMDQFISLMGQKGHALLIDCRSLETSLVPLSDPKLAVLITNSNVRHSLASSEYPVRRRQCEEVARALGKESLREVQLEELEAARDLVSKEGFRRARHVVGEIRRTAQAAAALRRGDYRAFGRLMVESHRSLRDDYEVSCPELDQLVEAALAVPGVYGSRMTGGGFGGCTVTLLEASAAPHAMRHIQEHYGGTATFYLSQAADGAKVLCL
Summary of the method: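 5 nM GALK / 100 uM galactose / 35 uM ATP, 20 mM HEPES pH8.0, 5 mM MgCl2, 60 mM NaCl, 1 mM DTT, 0.01% BSA (final). RT 1 h; Kinase-Glo Plus luminescence.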

[17] = Validation screen for small molecules that induce DNA re-replication in SW480 colon adenocarcinoma cells (AID 504364); also: 0% is about no effect
Summary of the method: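 Image-based qHTS: compounds were incubated with SW480 cells for 48 hr, nuclei stained with Hoechst, and per-nucleus fluorescence intensity scanned to flag cells with excess DNA content.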

CN1C2CCC1CC(NC(=O)c1nn(C)c3ccccc13)C2 (configuration not stated)
inactive: outcome [1] | Potency [2] | Potency [3] | outcome [4] | Potency [5] | Potency [6] | Potency [7] | Potency [8] | Potency [9] | outcome [10] | Potency [11] | outcome [12] | Potency [13] | Potency [14] | activation [15] 0.75% | outcome [16] | outcome [17]
